NCOA2 inhibitor = inhibition of GAL4-SRC2 driven luciferase reporter, primary screen, SRC2 inhibitor project, cell-based, luminescence. Nuclear receptor coactivator 2 (Homo sapiens), Q15596. HEK293 GAL4-SRC2 luciferase reporter. inhibition, % at 9 µM. actives 0.17% (n = 370,000). AID 651957, 2012;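 active = inhibition above the mean inhibition of all tested compounds plus 3 SD, set per campaign, cut at about 52% in these data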;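 also: 0% = DMSO treated cells and 100% = cells given Gossypol at 36 µM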
NCOA3 inh = SRC3 coactivator transcriptional activity inhibitors, primary screen, cell-based, luminescence. AID 588352, 2011. Nuclear receptor coactivator 3 (Homo sapiens), Q9Y6Q9. actives 0.17% (n = 360,000). inhibition, % at 3.6 µM. HEK293 GAL4-SRC3 luciferase reporter;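 active = inhibition above a per-campaign cutoff, the mean of all compounds plus 3 SD, cut at about 60% in these data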;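 also: 0% = DMSO-treated cells and 100% = gossypol-treated cells at 36 µM; higher means less SRC3-driven luciferase light from the GAL4 reporter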
COUP-TFII inh = NR2F2 transcriptional activity inhibitors, primary screen, cell-based, luciferase reporter, HEK293T, luminescence. AID 686940, 2013. inhibition, % at 8.6 µM. COUP transcription factor 2 (Homo sapiens), P24468. HEK293T NGFI-A luciferase reporter. actives 0.7% (n = 370,000);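 active = inhibition above a per-plate cutoff, mean inhibition of test wells between control levels plus 3 SD, cut at about 38% in these data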;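 also: cells cotransfected with COUP-TFII expression vector driving the NGFI-A reporter; 0% = median of COUP-TF2 test wells and 100% = reporter-only cells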
GalR3 antagonist = GalR3 antagonists in HEK293 cells, primary screen, cell-based, fluorescence readout | actives 0.44% (n = 360,000) | inhibition, % at 3 µM | Galanin receptor type 3 (Homo sapiens), O60755 | HEK293 GalR3-CNG cAMP membrane potential fluorescence; galR3 body fused to GalR1 C-terminus | AID 651719, 2012;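 active = inhibition above the screen-wide average plus 3 SD, cut at about 13% in these data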;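 also: forskolin and galanin both at EC90 stimulate the cells; cAMP rise reported by CNG channel membrane potential dye signal; 0% = forskolin plus galanin with DMSO and 100% = forskolin alone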
LRH-1 inv ag = LRH-1 (NR5A2) inverse agonists, primary screen, cell-based, luminescence, HEK293T, StAR-luciferase reporter; Nuclear receptor subfamily 5 group A member 2 (Homo sapiens), O00482; LRH-1 transfected, 24 h; inhibition, % at 3.6 µM; actives 0.13% (n = 360,000); AID 602396, 2012;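 active = inhibition above the mean inhibition of all tested compounds plus 3 SD, cut at about 73% in these data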;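 also: 0% = DMSO wells and 100% = reporter-only cells lacking LRH-1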
Target sequence (O00482 whole entry, looked up): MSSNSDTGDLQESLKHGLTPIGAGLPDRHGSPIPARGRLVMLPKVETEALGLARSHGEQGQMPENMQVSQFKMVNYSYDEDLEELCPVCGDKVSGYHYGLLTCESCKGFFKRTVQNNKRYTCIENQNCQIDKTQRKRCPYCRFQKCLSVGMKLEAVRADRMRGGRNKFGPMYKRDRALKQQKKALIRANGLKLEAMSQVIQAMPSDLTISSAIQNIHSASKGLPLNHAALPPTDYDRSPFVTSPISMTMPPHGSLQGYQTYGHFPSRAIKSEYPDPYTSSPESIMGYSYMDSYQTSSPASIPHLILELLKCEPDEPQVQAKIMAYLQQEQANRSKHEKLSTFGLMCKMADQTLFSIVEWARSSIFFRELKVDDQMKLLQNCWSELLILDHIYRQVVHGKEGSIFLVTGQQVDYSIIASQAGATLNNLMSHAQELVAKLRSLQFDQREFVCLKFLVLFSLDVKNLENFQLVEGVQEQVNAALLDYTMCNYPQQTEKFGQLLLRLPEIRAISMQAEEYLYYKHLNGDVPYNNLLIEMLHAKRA
SRC1 inh = SRC1 coactivator transcriptional activity inhibitors, primary screen, cell-based, luminescence; Nuclear receptor coactivator 1 (Homo sapiens), Q15788; HEK293 GAL4-SRC1 luciferase reporter; inhibition, % at 3.6 µM; AID 588354, 2011; actives 0.12% (n = 360,000);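 active = inhibition above the campaign mean plus 3 SD, with each screening campaign given its own cutoff, cut at about 60% in these data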;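 also: 0% = DMSO treated cells and 100% = gossypol at 36 µM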
An asterisk follows results filed as active; / = no result given; ! = a repeat was not active. A selection: hits, their analogues and other compounds. The true share with any hit is near 1.1%.

SMILES	NCOA2 inhibitor	NCOA3 inh	COUP-TFII inh	GalR3 antagonist	LRH-1 inv ag	SRC1 inh
O=C(C1=C(c2ccccc2)C(=O)c2ccccc2C1=O)c1ccccc1	56.7*	82.1*	17.2	-10.7	-9.3	19.6
COC(=O)C1=C(C)N(Cc2ccccc2C(F)(F)F)C(=NCc2cc(OC)c(OC)c(OC)c2)NC1c1cccc(F)c1 (stereo not drawn)	-13.5	/	-12.5	-5.8	/	/
NC(=S)NN=Cc1nccc2ccccc12	4.2	79.1*	-41.0	-1.2	78.3*	78.9*
CN(Cc1cnc2nc(N)nc(N)c2n1)c1ccc(C(=O)N[C@@H](CCC(=O)O)C(=O)O)cc1	10.5	61.5	26.1	-1.7	41.1	68.4*!
CN(Cc1ccccc1)C(=O)c1ccc(NC(=O)Cc2ccc(NC(=O)C3CCN(C(=O)CCc4ccccc4)CC3)cc2)cc1	5.4	13.9	7.1	-5.7	13.9	8.4
C[C@@H](C(=O)Nc1ccc2c(c1)OCCO2)n1c(=O)[nH]c2ccccc2c1=O	41.4	67.2*	27.6	-6.1	52.1	60.7
COc1ccc(-c2cc(C(F)(F)F)nc(S(=O)(=O)CCCC(=O)Nc3cccnc3Cl)n2)cc1OC	11.7	-43.0	-39.6	17.4*	-39.2	-18.8
COc1ccc(-c2csc3nc(C)nc(N4CCC(C)CC4)c23)cc1OC	4.2	30.7	-26.7	-0.4	12.7	13.5
COc1ccc(C(=O)c2c(C(F)(F)F)oc3c2C(=O)c2ccccc2C3=O)cc1OC	13.4	32.2	43.1*	-3.0	2.4	9.3
Cc1ccc(Cc2c(-c3ccco3)nc3ccc(C)cn23)cc1	-45.0	-37.2	-4.0	-2.1	-34.9	-32.0
ON=C1c2cc(OCCN3CCCCC3)ccc2-c2ccc(OCCN3CCCCC3)cc21	/	-16.2	/	/	-17.9	-13.5
COc1cccc(/C=N/Nc2ncnc3c2ncn3Cc2ccccc2)c1O	21.9	66.9*	-12.4	-2.4	91.5*	53.3
O=C(c1ccccc1)N1CC(COc2ccccc2)OC(c2ccco2)O1 (stereo not drawn)	-19.2	2.3	-5.1	-5.9	1.9	-10.2
COc1ccc(/C=N/NC(=O)c2ccc(-c3ccccc3)cc2)cc1O	6.0	7.7	6.6	0.0	18.9	-5.7
CN(C)C(=O)c1ccc(NC(=O)CC2SC(N3CCCC3)=NC2=O)cc1 (stereo not drawn)	0.9	1.0	5.8	-2.4	6.5	-20.3
CSc1nc(N)nc2c1ncn2CC(=O)N1CCN(Cc2c(C)cc(C)cc2C)CC1	22.1	15.8	51.4*	-8.2	25.6	34.9
COc1ccccc1C(=O)N(CCC1CCCN1C)c1nc2ccccc2s1 (stereo not drawn)	39.6	63.1*	57.7*	-0.9	52.4	54.4
O=C(N/N=C/c1c(O)ccc2ccccc12)c1cccnc1	36.2	77.3*	-21.3	-15.7	91.8*	56.9
O=C(Nc1ccc(NC(=O)c2ccco2)cc1)c1ccc2c(c1)OCCO2	61.3*	-2.8	29.3	2.6	-28.2	2.8
Cc1ccc(NC(=O)N2CCc3ccccc3C2)cc1	-63.2	-76.7	-47.9	-2.0	-137.3	-95.5
Cc1cccc(-n2ncc3c(NCc4cccnc4)ncnc32)c1	-58.0	-109.4	-26.9	0.3	-125.2	-72.3
O=S(=O)(c1ccc2nc(COc3ccc(Cl)cc3Cl)[nH]c2c1)N1CCOCC1	-16.3	19.1	11.1	-3.6	0.0	0.3
Cc1ccc(C)c(C(O)c2ncc(-c3ccc(C(F)(F)F)cc3)[nH]2)c1 (stereo not drawn)	-18.3	5.8	-5.6	-8.4	5.7	8.0
CCCNc1ccc(S(=O)(=O)N(CC)CC)cn1	0.5	15.3	-11.7	8.3	-10.1	-17.5
C=CS(=O)(=O)c1ccc(Oc2ccc(S(=O)(=O)C=C)cc2)cc1	70.2*	-135.0	74.6*	-2.9	9.2	-294.6
SMILES	NCOA2 inhibitor	NCOA3 inh	COUP-TFII inh	GalR3 antagonist	LRH-1 inv ag	SRC1 inh
CN1CCN(c2ncnc3scc(-c4ccccc4Cl)c23)CC1	31.4	62.7*	24.0	-9.2	34.8	44.7
CCOC(=O)C(=CNc1ccc(C#N)cc1)C(=O)OCC	13.8	13.8	15.5	-8.4	14.1	2.5
Cc1ccc(NCCN(C)C)c2c(=O)c3cc(O)ccc3sc12	-68.7	58.8	-93.7	-7.5	43.0	64.0*
Cc1cc(Cl)ccc1C(=O)C1CCCN(C(=O)c2cccnc2C)C1 (stereo not drawn)	30.3	-4.8	1.1	-6.6	1.1	9.8
O=[N+]([O-])c1cc(C(F)(F)F)ccc1N1CCN(S(=O)(=O)c2ccc3ccccc3c2)CC1	6.1	6.4	16.9	16.5*	17.1	5.6
CCN(CC)C(=O)c1ncn2c1C(=O)N[C@@H](C)C2	-19.9	/	1.5	-4.8	/	/
COc1cccc(/C=N/NC(=O)c2ccc(-c3ccccc3)cc2)c1O	15.7	68.1*	11.8	3.4	53.1	44.6
COC(=O)c1cn(NC(=O)C2CCC(C)CC2)c(=O)c2ccccc12 (stereo not drawn)	-20.3	8.7	-20.1	1.3	-8.7	-2.9
CCc1ccc(S(=O)(=O)/N=C2/C=C(Sc3ncn[nH]3)C(=O)c3ccccc32)cc1	/	87.8*	/	/	95.5*	82.5*
O=C(N/N=C\c1ccc(-c2ccccc2[N+](=O)[O-])o1)C1COc2ccccc2O1 (stereo not drawn)	7.8	18.1	10.3	-4.8	23.6	-0.4
Cc1ccc(NC(=O)Cn2cccc2C2=NC(c3ccccc3)CO2)cc1C (stereo not drawn)	100.2*	-2.6	-1.0	1.6	-15.7	9.7
COC(=O)c1ccc(CSc2cc(C)c3ccccc3n2)o1	-22.2	17.4	-5.7	-5.7	-20.3	4.3
Cn1nccc1C(=O)N/N=C/c1c(O)ccc2ccccc12	-3.5	72.8*	-45.8	0.2	90.1*	67.9*
O=S(=O)(c1ccccc1)N1CCC(O)(CSc2ccccc2)CC1	-10.4	0.9	11.6	-4.3	25.5	-9.5
CCCCCc1ccc(-c2cn(Cc3ccc(C(=O)c4ccccc4)cc3)nn2)cc1	-12.3	-36.4	-0.2	-4.1	-31.8	-16.2
COc1ccc(OC)c(COC(=O)c2cc([N+](=O)[O-])ccc2N2CCOCC2)c1	2.8	5.5	-11.0	-4.1	29.3	9.0
Cc1[nH]cnc1C(=O)N/N=C/c1ccc([N+](=O)[O-])s1	-8.1	-55.1	-16.6	-10.9	14.8	-24.4
CCc1ccc(S(=O)(=O)/N=C2\C=C(Nc3ccc(O)cc3)C(=O)c3ccccc32)cc1	/	89.2*	/	/	90.4*	88.4*

Screening results: PubChem, The Scripps Research Institute Molecular Screening Center
